From PubChem
TGFb SMAD3 inh: inhibitors of TGF-b signaling. Potency, µM (top dose mostly 46.1 µM), inactives show at the top dose activity, negative = inhibition, hits mostly inhibitors. HepG2 CAGA-GFP TGF-b/SMAD3 reporter, GFP fluorescence, 18 h; TGF-beta stimulated, 500 pg/mL final. hit rate 1.2% among 410,000. AID 588855; also: % is scaled to controls: 0 for no effect and ±100 for the full control effect; nearly all actives have a fitted effect of over 65% in size
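HEPG2 CAGA-GFP reporter cells (1000/well, DMEM with 1% FBS) received compounds, then recombinant TGF-beta at 500 pg/mL final for 18 hours at 37 degrees C. Per-cell GFP summed per well was normalised to unstimulated and stimulated DMSO controls before curve fitting.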
KB-V1 MDR tox: kills drug-selected multidrug resistant KB-V1 cells | hit rate 3.4% among 400,000 | Potency, µM (top dose mostly 46.1 µM), hits mostly cytotoxic | AID 1347076 | KB-V1 MDR cells viability, CellTiter-Glo, 72 h; also: % is scaled to controls: 0 for no effect and ±100 for the full control effect; nearly all actives have a fitted effect of over 60% in size
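Compound-treated KB-V1 multidrug-resistant cells, 72 h, 37 degrees C; viability by CellTiter-Glo. Fitted qHTS curves give the values.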
HT1080-NT tox: kills 2HG-producing HT-1080-NT fibrosarcoma cells. HT-1080-NT fibrosarcoma viability, CellTiter-Glo ATP luminescence, 48 h. Potency, µM (highest dose often 46.1 µM), for inactives: at the highest dose activity, negative = less viability, usual class: cytotoxic. hit rate 1.6% among 360,000. AID 686970;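 also: NT is the 2HG producing partner of a matched IDH1 knockdown line; 0% = DMSO-treated cells and -100% = media-only wells without cells; nearly all actives have a fitted effect of over 55% in size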
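750 cells/well, RPMI + 5% FBS; 2 h settle, compound pin-transfer, 48 h at 37 degrees C. CellTiter-Glo 10 min RT, luminescence. Normalized to DMSO and media-only wells.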
HT1080 IDH1KD tx: HT-1080 IDH1 knockdown cell toxicity (counter line); hit rate 2% among 360,000; HT-1080 IDH1 knockdown viability, ATP luminescence, 48 h; Potency, µM (titrated, usually from 46.1 µM), inactives show top-dose activity, negative = toxicity, usual class: cytotoxic;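 also: 0% = DMSO wells and -100% = cell-free medium wells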
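IDH1KD HT-1080 cells, 750/well, RPMI + 5% FBS; compound pinned after 2 h settling; 48 h, 37 °C; CellTiter-Glo luminescence; % activity normalised to DMSO and no-cell wells; curves fitted, classed by r2 and efficacy.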
KB-3-1 cytotox: kills parental KB-3-1 adenocarcinoma cells; KB-3-1 viability, CellTiter-Glo ATP luminescence, 72 h; Potency, µM (highest dose often 46.1 µM), hits mostly cytotoxic; hit rate 1.4% among 400,000; AID 1347075; also: % is scaled to controls: 0 for no effect and ±100 for the full control effect; nearly all actives have a fitted effect of over 60% in size
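72 h, 37 °C compound treatment of KB-3-1 parental cells; CellTiter-Glo added, 10 min, luminescence read. Data corrected against DMSO-only plates and normalized before curve fitting.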
HepG2 tox: HepG2 cytotoxicity, counter-screen for TGF-b inhibitors; Potency, µM (top dose mostly 46.1 µM), without a hit: top-dose activity change, negative = cytotoxicity, most hits filed as cytotoxic; hit rate 0.76% among 410,000; HepG2 CAGA-GFP viability, ATP luminescence, 18 h; AID 588856
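HepG2 CAGA-GFP cells (1000/well, DMEM with 1% FBS) received compound, then TGF-beta at 500 pg/mL final, and were incubated 18 hours at 37 degrees C. Viability was read by CellTiter-Glo luminescence. Media-only wells were set as complete cell-killing and DMSO as no toxicity.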
The depositor's hits bear a star; i = inactive; ? = inconclusive; . = not tested or not shown. Shown are actives, neighbours in structure and some others; about 6.6% of the full set was active somewhere. Calls follow the shape of the dose curve; as a rule, active = well fitted curve in the direction sought with a large enough effect; inconclusive = small, poorly fitted or top-dose-only effect, or another doubt; inactive = no such curve, though single readings can be large; an effect the other way counts as inactive or inconclusive. Potency is read from the fitted curve at half-maximal effect.

SMILES | TGFb SMAD3 inh | KB-V1 MDR tox | HT1080-NT tox | HT1080 IDH1KD tx | KB-3-1 cytotox | HepG2 tox
COc1ccc(Nc2oc(-c3ccc(COc4ccccc4C)o3)nc2C#N)cc1 | -12% | i | . | . | i | -40%
O=C(CSc1ncc(-c2ccccc2)[nH]1)Nc1ccc(Cl)cc1 | ? | i | . | . | i | -64%
O=C(c1ccc(COc2ccccc2Br)o1)N1N=C(C(F)F)CC1(O)C(F)F (stereo not given) | ? | 23µM* | 0% | -4% | i | -88%
C=COC(=O)NC1CCc2cc(OC)c(OC)c(OC)c2-c2ccc(SC)c(=O)cc21 (stereo not given) | ? | ? | 0.18µM* | ? | 0.0065µM* | -33%
CCOC(=O)N1CC=C2C(C#N)=C(N)C(C#N)(C#N)[C@H](c3ccsc3)[C@H]2C1 | 44% | 15µM* | ? | ? | ? | 1%
COc1ccc(Nc2nc3ccc(Cl)cc3n3nnnc23)cc1OC | 103% | i | . | . | i | 34%
O=C(c1ccc(Cl)cc1)N1CCC(O)(CSc2ccc(Cl)cc2)CC1 | ? | i | -21% | -16% | 0.0007µM* | -36%
CC(C)OC(=O)CN1C(=O)S/C(=C/c2ccc(N3CCCCC3)o2)C1=O | 68% | i | ? | 11µM* | i | -60%
COc1ccc(/C=C2/CCc3ccccc3C2=O)cc1CN1CCOCC1 | 0% | ? | 3% | -4% | i | -34%
Cc1ccc(-c2nc3ccc(C)cn3c2Cc2ccccn2)cc1 | . | ? | -7% | -8% | i | .
O=C(NCc1ccccc1)C(c1ccccc1F)n1c(=O)c(-c2ccco2)nc2ccccc21 (stereo not given) | . | i | -4% | 0% | i | .
CCOC(=O)c1c(C)[nH]c(C(=O)CN2C(=O)NC3(CCCC3)C2=O)c1C | -1% | i | -5% | -8% | i | 2%
COc1ccc(CC(=O)NCCc2csc(-c3ccc(Cl)cc3)n2)cc1 | ? | 0.92µM* | . | . | i | -6%
COc1ccc(C(=O)Nc2ccccc2C(=O)N/N=C/c2ccco2)cc1 | -6% | i | 9.2µM* | ? | i | -67%
C/C=C1\COC(C(=O)NCCN2CCCC2)(C(F)(F)F)C=C1C=C1CCCCC1 (stereo not given) | ? | i | -9% | -13% | i | -82%
CCOc1ccccc1CNC(=O)c1cc2n(n1)CCCN(Cc1ccc(C)cc1)C2=O | ? | i | . | . | i | -27%
COc1ccc(NC(=O)CSc2nc(-c3ccco3)cc(C(F)(F)F)n2)cc1Cl | -10% | . | . | . | . | -18%
COc1ccc(NC(=O)O[C@@H](C)[C@@H]2CN3CCc4c([nH]c5ccc(-c6ccc(OC)cc6)cc45)[C@@H]3C[C@@H]2N(C)C(=O)Nc2ccc(OC)cc2)cc1 | ? | i | -23% | -23% | i | -41%
CCOC(=O)c1c(NC(=O)COc2ccc(F)cc2)sc2c1CCC(C)C2 (stereo not given) | 4% | i | . | . | i | -10%
CC(C)(C)C(=O)/C=C/Nc1ccccc1O | -30% | i | ? | 13µM* | i | -30%
Cc1ccc(-c2nc(N3CCN(S(=O)(=O)c4ccc(F)cc4)CC3)c3ccc(Cl)cc3n2)cc1 | 25% | . | . | . | . | 18%
CCCCCOc1ccc(Br)cc1CSC(=N)N | ? | 9.2µM* | ? | ? | 12µM* | -102%
COCCCNc1c2c3c(cccc3[nH]c1=O)C(=O)c1ccccc1-2 | -84% | 2.1µM* | ? | ? | 5.8µM* | -15%
COc1ccc(C2=Nc3ccc(OC(F)(F)F)cc3NC(c3cccnc3)=N2)cc1 | 19% | i | . | . | i | -17%
COC(=O)c1cccc(Nc2ncnc3ccc(C)cc23)c1 | -3% | ? | -2% | -4% | i | -3%
Cc1ccc(C)c(N2CCN(C(=O)c3noc4c3CCCCC4)CC2)c1 | 13µM* | . | . | . | . | -27%
